From PubChem
An excerpt weighted towards active compounds, which were near 1.6% of everything screened.
eIF4E 4G PPI: inhibitors of eIF4E and eIF4G interaction in translation initiation. P63073+Q04637. TR-FRET eIF4E-eIF4GI(517-606) binding, 2 h. inhibition, % at 21.7 µM. 0.37% of 220,000 active. AID 782;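 active means inhibition above about 30%, limit read from the data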;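 further: 0% = full FRET control wells and 100% = background wells lacking eIF4GI fragment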
Target sequence (P63073 whole entry, looked up, the tested form may be a part): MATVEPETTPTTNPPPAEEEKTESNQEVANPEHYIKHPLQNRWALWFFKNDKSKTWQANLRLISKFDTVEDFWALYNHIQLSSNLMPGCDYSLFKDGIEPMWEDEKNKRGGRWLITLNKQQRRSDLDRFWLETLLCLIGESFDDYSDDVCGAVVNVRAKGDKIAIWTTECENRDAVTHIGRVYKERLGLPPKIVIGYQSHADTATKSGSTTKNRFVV
Target sequence (Q04637 whole entry, looked up, the tested form may be a part): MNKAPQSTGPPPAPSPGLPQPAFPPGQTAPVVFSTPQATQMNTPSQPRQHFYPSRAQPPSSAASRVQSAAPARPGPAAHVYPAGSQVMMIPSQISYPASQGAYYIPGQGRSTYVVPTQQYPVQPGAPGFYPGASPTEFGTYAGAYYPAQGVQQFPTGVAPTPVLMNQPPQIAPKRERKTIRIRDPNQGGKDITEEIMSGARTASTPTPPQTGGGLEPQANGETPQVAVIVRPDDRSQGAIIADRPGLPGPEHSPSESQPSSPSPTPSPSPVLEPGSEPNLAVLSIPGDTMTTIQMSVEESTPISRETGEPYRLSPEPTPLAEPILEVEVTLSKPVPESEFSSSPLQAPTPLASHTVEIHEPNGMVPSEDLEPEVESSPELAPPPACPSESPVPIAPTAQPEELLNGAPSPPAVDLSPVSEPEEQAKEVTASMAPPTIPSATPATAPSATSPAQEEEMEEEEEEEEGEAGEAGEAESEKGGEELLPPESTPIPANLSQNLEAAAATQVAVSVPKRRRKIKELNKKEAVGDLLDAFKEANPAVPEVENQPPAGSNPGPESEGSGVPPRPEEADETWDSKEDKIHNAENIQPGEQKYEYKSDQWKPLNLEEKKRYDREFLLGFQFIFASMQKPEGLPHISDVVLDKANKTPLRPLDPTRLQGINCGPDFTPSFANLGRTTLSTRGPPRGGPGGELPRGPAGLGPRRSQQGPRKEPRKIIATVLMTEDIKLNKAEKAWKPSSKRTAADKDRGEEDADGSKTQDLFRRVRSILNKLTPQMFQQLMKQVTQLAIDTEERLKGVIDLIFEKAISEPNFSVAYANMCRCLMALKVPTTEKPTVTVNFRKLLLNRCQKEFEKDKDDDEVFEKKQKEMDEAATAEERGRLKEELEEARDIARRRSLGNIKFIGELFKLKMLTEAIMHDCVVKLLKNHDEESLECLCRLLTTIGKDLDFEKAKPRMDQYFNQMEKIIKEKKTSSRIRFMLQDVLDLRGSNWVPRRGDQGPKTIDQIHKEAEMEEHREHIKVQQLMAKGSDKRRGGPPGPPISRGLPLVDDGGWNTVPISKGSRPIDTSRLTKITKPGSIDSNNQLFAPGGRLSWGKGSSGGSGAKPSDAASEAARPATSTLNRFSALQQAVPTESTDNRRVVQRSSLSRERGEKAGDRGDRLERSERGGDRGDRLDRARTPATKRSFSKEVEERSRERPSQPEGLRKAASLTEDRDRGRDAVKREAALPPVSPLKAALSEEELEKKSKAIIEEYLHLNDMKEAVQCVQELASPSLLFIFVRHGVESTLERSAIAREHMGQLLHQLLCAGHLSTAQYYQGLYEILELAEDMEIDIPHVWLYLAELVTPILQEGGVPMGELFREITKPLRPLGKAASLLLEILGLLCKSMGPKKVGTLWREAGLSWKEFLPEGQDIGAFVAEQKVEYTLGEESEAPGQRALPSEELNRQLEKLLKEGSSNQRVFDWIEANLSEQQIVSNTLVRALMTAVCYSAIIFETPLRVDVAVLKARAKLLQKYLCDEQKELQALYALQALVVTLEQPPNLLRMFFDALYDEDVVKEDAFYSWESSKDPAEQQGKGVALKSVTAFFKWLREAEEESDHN
PERK inh: blocks human PERK kinase. Q9NZJ5. CHO PERK-DD fusion, SEAP luminescence translation reporter. inhibition, % at 5.6 µM. 0.17% of 220,000 active;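 active means inhibition above the mean inhibition of all tested compounds plus 3 SD, set separately per screening campaign, cut at about 2.9% in these data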;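 further: PERK kinase domain activated by AP20187 dimerizer at 100 nM; 0% = DMSO with dimerizer and 100% = rapamycin at 8.4 µM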
PABP polyA inh: blocks human PABP binding to poly(A) RNA; 1% of 290,000 active; P11940; fluorescence polarization; inhibition, % at 35 µM;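 further: calls also rest on retests at 20 µM and on dose response follow-up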
eIF4H inh: inhibitors of RNA binding by human eIF4H | Q15056 | eIF4H fluorescence polarization binding assay | inhibition, % at 35 µM | 0.94% of 290,000 active;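 further: calls also rest on retests at 20 µM and on dose response follow-up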
MLLE-PAM2 inh: blocks PAM2 peptide binding to the PABP1 MLLE domain. P11940. GST-MLLE / FITC-PAM2 fluorescence polarization. inhibition, % at 20 µM. 0.36% of 360,000 active. AID 588489; in the data active means inhibition above about 35%, passing the limit was not always enough;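 further: plate controls were DMSO wells with GST-MLLE for no effect and wells lacking GST-MLLE protein for full effect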
* marks the source's active call; other numbers are inactive results; ? = inconclusive; . = no result shown; + = active, no number; [ ] = dose if it differs, or a comment. Unless noted, how the calls were made is not given here.

SMILES	eIF4E 4G PPI	PERK inh	PABP polyA inh	eIF4H inh	MLLE-PAM2 inh
O=C(c1cccs1)N1C[C@@H](O)[C@H](n2cc(-c3ccc(F)cc3)nn2)C[C@@H]1c1ccc(Cl)cc1	.	.	.	.	11
O=S(=O)(c1ccccc1)N1CCC(n2nnc3cc(F)ccc32)CC1	-2	-1	6	1	8
Cc1ccc(OCCCn2c(=O)sc3ccccc32)cc1	-6	0	-6	-7	8
CCOc1cc(NC(=O)c2ccccc2OC)c(OCC)cc1NC(=O)c1ccccc1	.	.	13	8	7
Nc1cc2c(cc1[N+](=O)[O-])OCCO2	18	1	-3	-5	2
O=C(O)CC12C[C@H]3C[C@@H](C1)CC(n1ncc(N4CCN(c5ccccc5)CC4)c(Cl)c1=O)(C3)C2	-1	0	1	-4	12
Cc1ccc(C(=O)O)cc1NC(=O)CCc1ccccc1	5	2	-8	-5	1
c1ccc(-n2ncc3c(N4CCC5(CC4)OCCO5)ncnc32)cc1	1	1	-1	-5	7
CCCCNC(=O)C(C#N)c1nc2ccccc2nc1N1CCN(Cc2ccc3c(c2)OCO3)CC1 (stereo not drawn)	.	.	.	.	-13
COc1cccc(-c2cc(C(=O)NC3CC3)c3ccccc3n2)c1	.	.	-8	2	-4
O=c1cc(-c2ccc(O)cc2)oc2cc(O)c(C3OC(CO)C(O)C(O)C3O)c(O)c12 (stereo not drawn)	3	0	21*	67*	10
CC(C)(C)NC(=O)NC(=O)CN1CCN(c2cccc(Cl)c2)CC1	85*	0	6	-16	7
CCN(CC)C(=O)CSc1nnc2nnc3cc(Cl)ccc3n12	-3	1	?	?	67*
O=c1cc(Cc2ccccc2)[nH]c(=S)[nH]1	5	0	4	-10	33
O=S(=O)(c1ccc(F)cc1)N1CCC(O)(c2ccc3c(c2)OCO3)CC1	1	2	-3	0	12
Cc1ccc(C)c(NC(=S)NC(NC(=O)OCc2ccccc2)C(Cl)(Cl)Cl)c1 (stereo not drawn)	-2	0	-15	-6	-4
COC(=O)c1ccccc1NC(=O)Cc1nc(-c2ccccc2)sc1-c1ccc(C)cc1	-7	0	70*	+	-19
CCN(CC)c1ccc(/C=N/N2CCN(c3ccccn3)CC2)cc1	12	3.0*	1	-7	-4
O=C(c1sc2cc(F)ccc2c1Cl)N1CCN(c2ccccc2)CC1	4	0	+	76*	7
CCCCCCCn1c(NC(=O)CC)nc2ccccc21	2	-2	2.0*	74*	-8
Cc1ccccc1-c1cc2nc(C)c(Cl)c(=O)n2[nH]1	.	.	.	.	11
COc1cc(/C=N/n2c(-c3ccc4c(c3)NC(=O)CO4)csc2=Nc2cccc(C)c2)ccc1O	2	0	-1	0	-10
O=C(c1ccccc1)c1ccc2nc(-c3ccco3)c(-c3ccco3)nc2c1	24	0	78	96	2
Cc1cc(C(=O)CSc2nnc(N)s2)c(C)n1Cc1cccs1	-1	-1	2.7*	77	17
COc1ccc(NC(=O)CSc2ccc([N+](=O)[O-])cc2)cc1S(=O)(=O)N1CCOCC1	.	.	.	.	41*
SMILES	eIF4E 4G PPI	PERK inh	PABP polyA inh	eIF4H inh	MLLE-PAM2 inh
COc1ccc(O)c(/C=N/NC(=S)Nc2cccnc2)c1	-1	0	8	12	41*
COCCCNC(=S)N(CCCN(C)C)Cc1cc2cc3c(cc2[nH]c1=O)OCCO3	.	.	9	13	-74
COc1ccc(Nc2ccc(N3C(=O)CC(C)C3=O)cc2[N+](=O)[O-])cn1 (stereo not drawn)	3	1	2.6*	74	40*
N#C/C(=C/c1ccc(N2CCCCC2)o1)C(=O)Nc1ccc(Cl)cc1	-2	-1	118	127*	-112
Clc1ccc(OCCCn2cncn2)cc1Cl	93*[fluorescence artefact?]	1	8	0	-3
CCCOc1ccc(OCCSc2ncccn2)cc1	-3	1	-8	7	-6
CSc1nc(N2CCN(CCO)CC2)c2sc3nc(-c4ccco4)c4c(c3c2n1)CCC4	.	.	38*	98*	.
CCOC(=O)/C(C#N)=C1/C=Nc2ccccc2N1	-9	-1	4	0	0
O=C1c2ccccc2CC1Sc1nnc(-c2ccncc2)o1 (stereo not drawn)	-2	0	72*	4.2*	-9
CCOc1ccccc1NC(=S)NNS(=O)(=O)c1c(C)cc(C)cc1C	0	2	13	0	41*
CCOC(=O)CNC(=O)c1ccc(C)cc1	-2	0	0	-8	0
CC1=C(C#N)S(=O)(=O)C(C#N)C(c2ccccc2)C1 (stereo not drawn)	95*	0	-8	17	-6
CCN=C(N/N=C/c1ccc([N+](=O)[O-])cc1)SC	31*[fluorescence artefact?]	1	30	-1	-62
COC(=O)C1=NN(c2ccc(OC)cc2)C2C(=O)N(c3ccccc3OC)C(=O)C12 (stereo not drawn)	39*	0	4	-5	1
